About 83,000 compounds went through this panel and 20% of them were active in at least one assay; those are over-represented in the sample as a whole.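 Testing used 96-well plates and a 48-hour single-concentration exposure. Example: -40 means 40% of the starting cells died.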 Unmarked numbers belong to inactive results. Activity calls are given as the source filed them.
The compounds below were run on NCI-H226 lung (assay: NCI-60 one-dose screen, 48 h (100 = growth as untreated, 0 = no growth, -100 = all killed)). Details: 10 µM unless noted.
Experimental: Growth inhibition of the NCI-H226 human Non-Small Cell Lung tumor cell line is measured as a screen for anti-cancer activity. Cells are grown in 96 well plates and exposed to the test compound for 48 hours. Compounds are tested at a single concentration, which is 10^-5 M for most compounds. The reported endpoint is percent growth (GI% or GIPRCNT), where numbers from 0 - 100% represent growth inhibition, and numbers from -100% - 0 represent cell death. For example, a value of 40 represents 60% growth inhibition. A value of 0 means no net growth occurred over the course of the experiment. A value of -40 indicates 40% of cells at the beginning of the experiment died by the end of the experiment. A value of -100 means all cells are dead at the end of the experiment.
NCI-60 Human Tumor Cell Lines Screen was performed using the standard one-dose NCI protocol, which is described in more detail at https://dtp.cancer.gov/discovery_development/nci-60/default.htm.
Compounds with GIPRCNT values below 10 were considered active. Activity score was based on GIPRCNT using the following formula: […]
Score is 0 for GIPRCNT values of 100 or above, 50 for GIPRCNT values of 0, and 100 for GIPRCNT values of -100.

Going from `CCC1CCc2nc3sc(C(=O)Nc4ccccc4C)c(N)c3cc2C1` (stereo not given) to `CCC1CCc2nc3sc(C(=O)Nc4ccccc4F)c(N)c3cc2C1` (stereo not given), the growth rises from 62.7% to 89.8%.

Going from `COc1ccc(-c2nnc(COc3ccc(NS(=O)(=O)c4ccc(OC)cc4)cc3F)o2)cc1` to `COc1ccc(NC(=O)/N=c2\oc3c(OC)cccc3cc2-c2cc3ccccc3[nH]2)cc1`, the growth rises from 57.9% to 67.7%.

Going from `CCCCCCCCCN1C(=O)/C(=c2\sc3n(c2=O)C2C(NN=3)N(CC)C(=O)N2CC)c2ccccc21` (stereo not given) to `COC1=CC(c2ccc[nH]2)=N/C1=C\c1[nH]c(C)c(CCCn2cc(CCCCCCCCC[C@@H]3Cc4cc(O)ccc4C4CC[C@]5(C)[C@@H](O)CC[C@H]5C43)nn2)c1C` (stereo not given in full), the growth falls from 89.6% to 68.2%.

Compared with `Cc1ccc(C2=NN(c3ccc(S(N)(=O)=O)cc3)C(c3cn(-c4ccccc4)nc3-c3ccccc3)C2)cc1` (stereo not given), `O=S(=O)(NCCCNc1cc(-c2cn(-c3ccccc3)nc2-c2cccc(O)c2)ccn1)c1ccc(C(F)(F)F)cc1` is lower in growth: 97.8% for the first, 49.6% for the second.

Compared with `O=S(=O)(NCCCNc1nccc(-c2c(-c3ccccc3)nc3sccn23)n1)c1ccc(F)cc1`, `O=S(=O)(NCCCNc1nccc(-c2c(-c3ccc(F)c(O)c3)nc3sccn23)n1)c1ccc(Cl)cc1` is higher in growth: 24.2% for the first, 104% for the second.

First: Cc1oc2ncnc(Nc3ccccc3)c2c1C(=O)NCCO
Second: CCc1c(C(=O)Nc2ccc3ccccc3c2)[nH]c(C)c1C(C)=O
The growth of the first is higher: 106% for the first, 95.7% for the second.

Going from `Cc1ccc(Cn2c(-c3nonc3N)nc3ccccc32)cc1` to `O=C1OC(c2ccccc2)=N/C1=C\c1ccc([N+](=O)[O-])cc1`, the growth rises from 82.7% to 93.6%.

First: CCN(Cc1ccccc1)c1ccc(SC#N)cc1
Second: O=C1CCC(=O)N1Cc1ccccc1
The growth of the first is higher: 112% for the first, 89.5% for the second.

Compared with `O=C(O)c1cccc([N+](=O)[O-])c1/C=C/c1ccccc1`, `COc1cccc(NC(=O)Cn2cc3c(=O)oc4ccccc4c3n2)c1` is higher in growth: 96.9% for the first, 104% for the second.

First: Cc1ccc(S(=O)(=O)N2CCC(C(=O)Nc3ccc(F)cc3F)CC2)cc1
Second: Nc1ccc(S(=O)(=O)c2ccc(Cl)cc2)cc1
The growth of the first is lower: 87.9% for the first, 98% for the second.

Compared with `CC(=O)Nc1nc(C(=O)N2N=C(C)/C(=C/c3ccc(Cl)cc3)C2=O)cs1`, `CCSc1nnc(NC(=O)COc2ccc(Cl)cc2C)s1` is lower in growth: 106% for the first, 101% for the second.

First: COc1cc(NC(=O)c2cc3ccccc3nc2Nc2ccc(F)cc2)cc(OC)c1OC
Second: COc1ccc(C2CC(=O)Nc3c2c(C)nn3-c2nc3ccccc3[nH]2)cc1OC (stereo not given)
The growth of the first is lower: 43% for the first, 58.7% for the second.

First: COc1ccc(C2NC3=C(CCCC3)C(C#N)(C#N)C2(C#N)C#N)cc1 (stereo not given)
Second: C=C1C(=O)O[C@H]2[C@H]1CC/C(COC(=O)NCc1ccc(OC)cc1)=C\CC[C@@]1(C)O[C@@H]21
The growth of the first is higher: 97% for the first, 64.5% for the second.

First: Cc1cc2c(C(C)C)c(O)c(O)c(C=NCCCCC(=O)O)c2c(O)c1-c1c(C)cc2c(C(C)C)c(O)c(O)c(C=NCCCCC(=O)O)c2c1O
Second: CCn1c(=O)c2c(=O)c3c4c(oc3oc2c2ccccc21)C(=O)c1ccccc1C4=O
The growth of the first is lower: 85.2% for the first, 99.4% for the second.

Going from `O=C(C[N+](=O)[O-])c1ccc(Cl)cc1` to `N#Cc1c(NC(=O)c2ccc([N+](=O)[O-])o2)[n+]([O-])c2cc(F)c(F)cc2[n+]1[O-]`, the growth falls from 110% to 108%.

Compared with `O=C(CCCn1c2c(sc3ccccc32)c(=O)n2nnc(-c3ccccc3)c12)NCCc1cnc[nH]1`, `CC(Br)C(OC(=O)c1ccccc1Cl)c1cc2c(cc1Br)OCO2` (stereo not given) is lower in growth: 98.5% for the first, 76.6% for the second.

Compared with `Nc1cccc2c1CN(C1CCC(=O)NC1=O)C2=O` (stereo not given), `Cn1c(C(N)=O)cc2c1-c1nc(NC3CCCCC3)ncc1CCC2` is lower in growth: 108% for the first, 70.9% for the second.

First: CC(=O)C1CCC(C)=CC1=O (stereo not given)
Second: CCOC(=O)CC(C#N)(CC(=O)OCC)C(=O)OCC
The growth of the first is higher: 104% for the first, 94.5% for the second.

In the case of `C/C(=C\c1csc(C)n1)[C@@H]1C[C@@H]2O[C@]2(C)CCC[C@H](C)[C@H](O)[C@@H](C)C(=O)C(C)(C)[C@@H](O)CC(=O)N1`, the growth is reported as -60.3% (active).
With `N=C(N)c1ccc(-c2ccc(-c3ccc(Cl)cc3)o2)nc1` the growth was -68.2% (active).
For `CCN(CC)CCCC(C)N=c1cc(Nc2cc(=NC(C)CCCN(CC)CC)c3cc(OC)ccc3o2)oc2ccc(OC)cc12` (stereo not given), the growth was 2.33% (active).
In the case of `COc1ccc(-c2nc3sccn3c2-c2ccnc(NCCCNS(=O)(=O)c3ccc(F)cc3)n2)cc1`, the growth is reported as -4.69% (active).

— PubChem BioAssay (NCI)
